# According to the supplement of paper PMC8728848:
# This excerpt belongs to a sample that is enriched for the strongest signals.
# What was measured:
# Assay in all cases: glycan array binding signal (z-score within array); higher = stronger binding
# Conditions in all cases: glycan notation: IUPAC condensed, linker removed
# [1] = molecular target: Fuc(a1-2)Gal(b1-3)GalNAc(a1-3)[Fuc(a1-2)]Gal(b1-4)Glc
# Method in brief: (§1)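 From the Consortium for Functional Glycomics database, 3228 arrays were curated, keeping only those whose protein sequence was available. Binding is given as a within-array Z-score averaged across arrays sharing a protein sequence and across linkers. Negative Z-scores can be read as non-binding.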
# [2] = molecular target: Fuc(a1-2)Gal(b1-4)[Fuc(a1-3)]GlcNAc
# Method in brief: as §1
# [3] = molecular target: Fuc(a1-2)[Gal(a1-3)]Gal(b1-3)GalNAc
# Method in brief: as §1
# [4] = molecular target: Fuc(a1-2)[Gal(a1-3)]Gal(b1-3)GlcNAc(b1-2)Man(a1-3)[Fuc(a1-2)[Gal(a1-3)]Gal(b1-3)GlcNAc(b1-2)Man(a1-6)]Man(b1-4)GlcNAc(b1-4)GlcNAc
# Method in brief: as §1
# [5] = molecular target: Fuc(a1-2)[Gal(a1-3)]Gal(b1-3)GlcNAc(b1-2)Man(a1-3)[Fuc(a1-2)[Gal(a1-3)]Gal(b1-3)GlcNAc(b1-2)Man(a1-6)]Man(b1-4)GlcNAc(b1-4)[Fuc(a1-6)]GlcNAc
# Method in brief: as §1
# [6] = molecular target: Fuc(a1-2)[Gal(a1-3)]Gal(b1-4)GlcNAc(b1-2)Man(a1-3)[Fuc(a1-2)[Gal(a1-3)]Gal(b1-4)GlcNAc(b1-2)Man(a1-6)]Man(b1-4)GlcNAc(b1-4)GlcNAc
# Method in brief: as §1
# [7] = molecular target: Fuc(a1-2)[GalNAc(b1-3)]Gal
# Method in brief: as §1
# [8] = molecular target: Fuc(a1-3)[Gal(b1-4)]GlcNAc(b1-3)GalNAc
# Method in brief: as §1
# [9] = molecular target: Fuc(a1-3)[Gal(b1-4)]GlcNAc(b1-6)[Gal(b1-3)GlcNAc(b1-3)]Gal(b1-4)Glc
# Method in brief: as §1
# Gal(a1-2)Gal = molecular target: Gal(a1-2)Gal
# Method in brief: as §1
# [10] = molecular target: Gal(a1-3)Fuc(a1-2)Gal(b1-4)GlcNAc(b1-3)[Gal(a1-3)Fuc(a1-2)Gal(b1-4)GlcNAc(b1-6)]GalNAc
# Method in brief: as §1
# [11] = molecular target: Gal(a1-3)Gal(b1-3)GlcNAc(b1-2)Man
# Method in brief: as §1
# Gal(a1-3)Gal(b1-4)GlcNAc = molecular target: Gal(a1-3)Gal(b1-4)GlcNAc
# Method in brief: as §1
# [12] = molecular target: Gal(a1-3)Gal(b1-4)GlcNAc(b1-2)Man(a1-3)[Gal(a1-3)Gal(b1-4)GlcNAc(b1-2)Man(a1-6)]Man(b1-4)GlcNAc(b1-4)GlcNAc
# Method in brief: as §1
# [13] = molecular target: Gal(a1-3)Gal(b1-4)[Fuc(a1-3)]GlcNAc
# Method in brief: as §1
# [14] = molecular target: Gal(a1-3)[Gal(a1-4)]Gal(b1-4)GlcNAc
# Method in brief: as §1
# [15] = molecular target: Gal(a1-4)Gal(b1-3)GlcNAc(b1-2)Man(a1-3)[Gal(a1-4)Gal(b1-3)GlcNAc(b1-2)Man(a1-6)]Man(b1-4)GlcNAc(b1-4)GlcNAc
# Method in brief: as §1
# [16] = molecular target: Gal(a1-4)Gal(b1-4)GlcNAc(b1-2)Man(a1-3)[Gal(a1-4)Gal(b1-4)GlcNAc(b1-2)Man(a1-6)]Man(b1-4)GlcNAc(b1-4)GlcNAc
# Method in brief: as §1
# Gal(a1-4)GlcNAc = molecular target: Gal(a1-4)GlcNAc
# Method in brief: as §1
# [17] = molecular target: Gal(b1-3)GalNAc(a1-3)[Fuc(a1-2)]Gal(b1-4)GlcNAc
# Method in brief: as §1
# [18] = molecular target: Gal(b1-3)GlcNAc(a1-6)Gal(b1-4)GlcNAc
# Method in brief: as §1
# Gal(b1-3)GlcNAc(b1-2)Man = molecular target: Gal(b1-3)GlcNAc(b1-2)Man
# Method in brief: as §1
# [19] = molecular target: Gal(b1-3)GlcNAc(b1-2)[Gal(b1-3)GlcNAc(b1-6)]Man(a1-6)[Gal(b1-3)GlcNAc(b1-2)Man(a1-3)]Man(b1-4)GlcNAc(b1-4)GlcNAc
# Method in brief: as §1
# [20] = molecular target: Gal(b1-3)GlcNAc(b1-3)Gal(b1-4)GlcNAc
# Method in brief: as §1
# [21] = molecular target: Gal(b1-3)GlcNAc(b1-3)Gal(b1-4)GlcNAc(b1-6)[Gal(b1-3)GlcNAc(b1-3)]Gal(b1-4)Glc
# Method in brief: as §1
# [22] = molecular target: Gal(b1-3)GlcNAc(b1-3)Gal(b1-4)[Fuc(a1-3)]GlcNAc
# Method in brief: as §1
# [23] = molecular target: Gal(b1-4)GlcNAc(b1-2)Man(a1-3)[Gal(b1-4)GlcNAc(b1-2)Man(a1-6)][Gal(b1-4)GlcNAc(b1-4)]Man(b1-4)GlcNAc(b1-4)[Fuc(a1-6)]GlcNAc
# Method in brief: as §1
# [24] = molecular target: Gal(b1-4)GlcNAc(b1-2)Man(a1-3)[GlcNAc(b1-4)][Gal(b1-4)GlcNAc(b1-2)Man(a1-6)]Man(b1-4)GlcNAc(b1-4)GlcNAc
# Method in brief: as §1
# [25] = molecular target: Gal(b1-4)GlcNAc(b1-2)Man(a1-6)Man(b1-4)GlcNAc(b1-4)GlcNAc
# Method in brief: as §1
# [26] = molecular target: Gal(b1-4)GlcNAc(b1-3)Gal(b1-4)GlcNAc(b1-3)Gal(b1-4)GlcNAc(b1-3)Gal(b1-4)GlcNAc(b1-3)Gal(b1-4)GlcNAc(b1-3)Gal(b1-4)GlcNAc(b1-2)Man(a1-3)[Gal(b1-4)GlcNAc(b1-3)Gal(b1-4)GlcNAc(b1-3)Gal(b1-4)GlcNAc(b1-3)Gal(b1-4)GlcNAc(b1-3)Gal(b1-4)GlcNAc(b1-3)Gal(b1-4)GlcNAc(b1-2)Man(a1-6)]Man(b1-4)GlcNAc(b1-4)GlcNAc
# Method in brief: as §1
# Gal3S(b1-4)Glc = molecular target: Gal3S(b1-4)Glc
# Method in brief: as §1
# Gal3S(b1-4)GlcNAc = molecular target: Gal3S(b1-4)GlcNAc
# Method in brief: as §1
# [27] = molecular target: GalNAc(a1-3)GalNAc(b1-3)Gal(a1-4)Gal(b1-4)Glc
# Method in brief: as §1
# GalNAc3S(b1-4)GlcNAc = molecular target: GalNAc3S(b1-4)GlcNAc
# Method in brief: as §1
# [28] = molecular target: GlcNAc(a1-4)Gal(b1-4)GlcNAc
# Method in brief: as §1
# [29] = molecular target: GlcNAc(b1-2)[GlcNAc(b1-4)]Man(a1-3)[GlcNAc(b1-4)][GlcNAc(b1-2)[GlcNAc(b1-6)]Man(a1-6)]Man(b1-4)GlcNAc(b1-4)GlcNAc
# Method in brief: as §1
# [30] = molecular target: GlcNAc(b1-2)[GlcNAc(b1-4)]Man(a1-3)[GlcNAc(b1-4)][GlcNAc(b1-2)[GlcNAc(b1-6)]Man(a1-6)]Man(b1-4)GlcNAc(b1-4)[Fuc(a1-6)]GlcNAc
# Method in brief: as §1
# [31] = molecular target: GlcNAc(b1-3)Gal(b1-4)GlcNAc
# Method in brief: as §1
# [32] = molecular target: GlcNAc(b1-3)Gal(b1-4)GlcNAc(b1-3)Gal(b1-4)GlcNAc(b1-2)Man(a1-3)[GlcNAc(b1-3)Gal(b1-4)GlcNAc(b1-3)Gal(b1-4)GlcNAc(b1-2)Man(a1-6)]Man(b1-4)GlcNAc(b1-4)GlcNAc
# Method in brief: as §1
# [33] = molecular target: GlcNAc(b1-3)Gal(b1-4)GlcNAc(b1-3)GalNAc
# Method in brief: as §1
# [34] = molecular target: GlcNAc(b1-3)[GlcNAc(b1-4)][GlcNAc(b1-6)]GlcNAc
# Method in brief: as §1
# [35] = molecular target: GlcNAc(b1-3)[GlcNAc(b1-6)]GalNAc
# Method in brief: as §1
# [36] = molecular target: Neu5Ac(a2-3)Gal(b1-3)GlcNAc(b1-2)Man(a1-3)[GlcNAc(b1-4)][Neu5Ac(a2-3)Gal(b1-3)GlcNAc(b1-2)Man(a1-6)]Man(b1-4)GlcNAc(b1-4)GlcNAc
# Method in brief: as §1
# [37] = molecular target: Neu5Ac(a2-3)Gal(b1-4)GlcNAc(b1-2)Man
# Method in brief: as §1
# [38] = molecular target: Neu5Ac(a2-3)Gal(b1-4)GlcNAc(b1-2)Man(a1-3)[Neu5Ac(a2-3)Gal(b1-4)GlcNAc(b1-2)Man(a1-6)]Man(b1-4)GlcNAc(b1-4)[Fuc(a1-6)]GlcNAc
# Method in brief: as §1
# [39] = molecular target: Neu5Ac(a2-3)Gal(b1-4)GlcNAc(b1-3)Gal(b1-4)GlcNAc(b1-2)Man(a1-3)[Neu5Ac(a2-3)Gal(b1-4)GlcNAc(b1-3)Gal(b1-4)GlcNAc(b1-2)Man(a1-6)]Man(b1-4)GlcNAc(b1-4)GlcNAc
# Method in brief: as §1
# [40] = molecular target: Neu5Ac(a2-3)Gal(b1-4)GlcNAc(b1-6)[Gal(b1-3)]GalNAc
# Method in brief: as §1
# [41] = molecular target: Neu5Ac(a2-3)Gal(b1-4)GlcNAc(b1-6)[Neu5Ac(a2-3)Gal(b1-3)]GalNAc
# Method in brief: as §1
# [42] = molecular target: Neu5Ac(a2-3)Gal(b1-4)[Fuc(a1-3)]GlcNAc(b1-2)Man
# Method in brief: as §1
# [43] = molecular target: Neu5Ac(a2-3)GalNAc(b1-4)GlcNAc
# Method in brief: as §1
# [44] = molecular target: Neu5Ac(a2-6)GlcNAc(b1-4)GlcNAc(b1-4)GlcNAc
# Method in brief: as §1
# [45] = molecular target: Neu5Ac(a2-8)Neu5Ac(a2-8)Neu5Ac
# Method in brief: as §1
# [46] = molecular target: Neu5Ac9Ac(a2-3)Gal(b1-4)GlcNAc
# Method in brief: as §1
binder,measurement,setting,value
GSL-I-B4 (Griffonia simplicifolia) (protein) NFWSDVEDSIIFQGDANTTAGTLQLCKTNQYGTPLQWSAGRALYSDPVQLWDNKTESVASFYTEFTFFLKITGNGPADGLAFFLAPPDSDVKDAGEYLGLFNKSTATQPSKNQVVAVEFDTWTNPNFPEPSYRHIGINVNSIVSVATKRWEDSDIFSGKIATARISYDGSAEILTVVLSYPDGSDYILSHSVDMRQNLPESVRVGISASTGNNQFLTVYILSWRFSSNLQSTSVKAAMEPEITRTVV,glycan array binding signal (z-score),[1],-0.132
same,glycan array binding signal (z-score),[2],-0.131
same,glycan array binding signal (z-score),[3],0.853
same,glycan array binding signal (z-score),[4],1.74
same,glycan array binding signal (z-score),[5],0.077
same,glycan array binding signal (z-score),[6],3.69
same,glycan array binding signal (z-score),[7],-0.12
same,glycan array binding signal (z-score),[8],-0.197
same,glycan array binding signal (z-score),[9],-0.155
same,glycan array binding signal (z-score),Gal(a1-2)Gal,5.94
same,glycan array binding signal (z-score),[10],1.98
same,glycan array binding signal (z-score),[11],1.88
same,glycan array binding signal (z-score),Gal(a1-3)Gal(b1-4)GlcNAc,2
same,glycan array binding signal (z-score),[12],7.78
same,glycan array binding signal (z-score),[13],6.03
same,glycan array binding signal (z-score),[14],1.71
same,glycan array binding signal (z-score),[15],5.37
same,glycan array binding signal (z-score),[16],1.52
same,glycan array binding signal (z-score),Gal(a1-4)GlcNAc,13.8
same,glycan array binding signal (z-score),[17],-0.212
same,glycan array binding signal (z-score),[18],-0.155
same,glycan array binding signal (z-score),Gal(b1-3)GlcNAc(b1-2)Man,-0.171
same,glycan array binding signal (z-score),[19],-0.138
same,glycan array binding signal (z-score),[20],-0.228
same,glycan array binding signal (z-score),[21],-0.187
same,glycan array binding signal (z-score),[22],-0.177
same,glycan array binding signal (z-score),[23],-0.172
same,glycan array binding signal (z-score),[24],-0.15
same,glycan array binding signal (z-score),[25],-0.205
same,glycan array binding signal (z-score),[26],-0.133
same,glycan array binding signal (z-score),Gal3S(b1-4)Glc,-0.151
same,glycan array binding signal (z-score),Gal3S(b1-4)GlcNAc,-0.174
same,glycan array binding signal (z-score),[27],-0.156
same,glycan array binding signal (z-score),GalNAc3S(b1-4)GlcNAc,-0.159
same,glycan array binding signal (z-score),[28],-0.12
same,glycan array binding signal (z-score),[29],-0.089
same,glycan array binding signal (z-score),[30],-0.062
same,glycan array binding signal (z-score),[31],-0.186
same,glycan array binding signal (z-score),[32],0.066
same,glycan array binding signal (z-score),[33],-0.208
same,glycan array binding signal (z-score),[34],-0.144
same,glycan array binding signal (z-score),[35],-0.161
same,glycan array binding signal (z-score),[36],-0.151
same,glycan array binding signal (z-score),[37],-0.197
same,glycan array binding signal (z-score),[38],-0.214
same,glycan array binding signal (z-score),[39],0.149
same,glycan array binding signal (z-score),[40],-0.23
same,glycan array binding signal (z-score),[41],-0.212
same,glycan array binding signal (z-score),[42],-0.187
same,glycan array binding signal (z-score),[43],-0.157
same,glycan array binding signal (z-score),[44],-0.169
same,glycan array binding signal (z-score),[45],-0.144
same,glycan array binding signal (z-score),[46],-0.134
